From ChEMBL document CHEMBL3988442, “University of Dundee, Small-Polar-MMV Screening Library” (2021)
Screen size: about 85,000 compounds; about 440 (0.52%) showed an effect of 50% or more. This excerpt belongs to a sample that is enriched for strong results.

Experiment: In vitro enzyme assay to detect hydrolysis of chlorophenol red-beta-D-[…] directly proportional to the number of Toxoplasma stably expressing beta-galactosidase
Format: functional, organism-based, Toxoplasma gondii
Parameters: scale not given: in the data most compounds retested in dose-response had high values

Row | Structure (SMILES) | Percent Effect (50 µM) [%] | Percent Effect (10 µM) [%]
1 | CS(=O)(=O)c1cc(Cl)cc(CN)c1 | -21.93 | 
2 | CCCc1nnc(NCc2cccnc2)o1 | -5.41 | 
3 | CCN1CCCN(C(=O)c2ccccc2COC)CC1 | 3.121 | 
4 | Cc1ccc(OCCNC(=O)CN2CSCC2=O)cc1 | -3.002 | 
5 | CC(C)Cn1cc(NC(=O)N2CCCC2)cn1 |  | -15.58
6 | Cc1cc(C2CCCN2)no1 (stereo not drawn) | -6.252 | 
7 | COCc1ccc(C(=O)N2CCN(CCS(C)(=O)=O)CC2)cc1 |  | -0.2262
8 | COC(=O)C1CCN(C(=O)C2CCCO2)CC1 (stereo not drawn) | -8.272 | 
9 | CC(C)n1ccc(CN2C(=O)CC(C)(C)C2=O)n1 | 66.84 | 
10 | CCS(=O)(=O)N1CCC2(CC1)CN(c1cccnc1)C(=O)CO2.O=C(O)C(F)(F)F |  | -35.87
11 | CNS(=O)(=O)N1CCc2ccccc2C1 | 30.15 | 
12 | Cc1ccc(CN(CCCn2ccnc2)Cc2c[nH]nc2C(C)(C)C)s1.O=C(O)CC(O)(CC(=O)O)C(=O)O |  | -5.969
13 | N#Cc1c(Cl)nsc1NCc1cccnc1OC1CCCC1 |  | 78.06
14 | COc1ccc(C)cc1-c1[nH]c2ccccc2c1C(=O)O |  | 55.01
15 | Cc1nc(C2(O)CCCNCC2)sc1CCOc1ccc(F)cc1.Cl (stereo not drawn) |  | 11.11
16 | COCC(NC(=O)CNc1ccccc1)C(C)C (stereo not drawn) | 18.12 | 
17 | CC(C)(C)CC1CCCN1S(N)(=O)=O (stereo not drawn) | -15.84 | 
18 | Cc1cc(NCCO)nc(N2CCN(C)CC2)c1C#N |  | -10.98
19 | Nc1nc2c(c(NCc3ccncc3)n1)CCCC2 |  | 12.09
20 | CN(C)c1ncccc1CNC(=O)c1ccoc1 | -3.271 | 
21 | Cn1nccc1C(=O)Nc1cnn(CC(F)(F)F)c1 | -29.38 | 
22 | O=C(Cn1cc(Br)cn1)N1N=CCC1(O)C(F)(F)F (stereo not drawn) | -25.92 | 
23 | COc1ccc(S(=O)(=O)N2C[C@H]3CNC[C@@H](C2)O3)cc1 | -2.543 | 
24 | COCCc1noc(C2CCN(CC(N)=O)CC2)n1 | 1.681 | 
25 | O=C(CCCn1cccn1)N[C@H]1C[C@@H]2OCC[C@H]12 | 16.13 | 
26 | CCSc1ccc(C(=O)NCCc2nnc[nH]2)cn1 | 5.402 | 

Row | Structure (SMILES) | Percent Effect (50 µM) [%] | Percent Effect (10 µM) [%]
27 | CNC(=O)C1(N(C)CCc2ccccc2)Cc2ccccc2C1 |  | 52.85
28 | Cc1ccc(CN(CCO)C(=O)c2cscn2)cc1 | -0.4723 | 
29 | CN(C)CC1CN(Cc2nc(-c3cccnc3)no2)CCO1 (stereo not drawn) |  | 12.35
30 | Cc1ccc(CNC(=O)c2cc(C)n(C)n2)o1 |  | 75.49
31 | Cc1ccc(Oc2cc(F)ccc2O[C@@H]2CCC[C@@H](N)[C@H]2O)cc1 |  | 82.52
32 | CCCc1cc(C(=O)NCCC2=CCCCC2)[nH]n1 |  | 32.61
33 | CC(CO)N(C)C(=O)c1cccc2cc[nH]c12 (stereo not drawn) | 3.789 | 
34 | CCn1nc(C)c(NC(=O)c2nnn(Cc3ccccc3)c2OC)c1C |  | 55.69
35 | c1ccc(COCCc2noc(C3CNC3)n2)cc1 | 62.37 | 
36 | CC(C)n1cccc1C(=O)NCCc1cncn1C | 7.567 | 
37 | CNc1cc(-c2cccc(OC)c2)[nH]n1 | 98.42 | 
38 | COc1ccc(-c2cc(NCCO)nc(N)n2)cc1C | 29.21 | 
39 | N#Cc1ccc(CN)c(F)c1 | 29.17 | 
40 | NC(=O)C1(O)CCN(Cc2nc(C3CCCC3)no2)C1 (stereo not drawn) | -5.906 | 
41 | COc1cccc(NC(=O)C(C)Sc2nnnn2C)c1 (stereo not drawn) | -3.512 | 
42 | NCC(=O)Nc1ccccc1 | 0.1294 | 
43 | CCSc1cc(C(=O)N2CC[S+]([O-])CC2)ccn1 | 18.59 | 
44 | COc1ccccc1Nc1nc2c(C)nn(C)c2c(=O)n1C |  | 9.981
45 | N#Cc1ccc(C(=O)N2CCCO2)nc1 | -1.519 | 
46 | CN(C)C1CCN(C(=O)CN(C)S(C)(=O)=O)CC1 | -9.436 | 
47 | CCN1CC2(CC1=O)CN(Cc1ccncc1)CCN(C(=O)C(C)C)C2.O=C(O)C(F)(F)F.O=C(O)C(F)(F)F (stereo not drawn) |  | 78.24
48 | COc1c(C(=O)NCc2cccnc2)nnn1Cc1ccc(C)cc1 |  | 3.825
49 | O=C(O)C1CCCN1c1nc(-c2ccc(Cl)cc2)cc(C(F)(F)F)n1 (stereo not drawn) |  | 8.669
50 | COc1ccc(OC)c(N2C(=O)CCC2=O)c1 | -4.608 | 
51 | O=C(NCC(O)C1CC1)c1cccnc1C(F)(F)F (stereo not drawn) | -5.668 | 
52 | Cc1ccc([C@]2(O)CC[C@H]3CN(Cc4cccc(F)c4F)C[C@H]32)nc1.O=C(O)CC(O)(CC(=O)O)C(=O)O |  | -4.995

Row | Structure (SMILES) | Percent Effect (50 µM) [%] | Percent Effect (10 µM) [%]
53 | COCc1ccc(C(=O)N2CCC(Oc3ccccc3)(C(=O)O)CC2)o1 |  | 0.5821
54 | O=S(=O)(c1ccc2c(c1)CCCN2)N1CCCC1 | 5.041 | 
55 | CCN1C[C@H]2CCN(C(=O)NC3CCCC3)CC[C@H]2S1(=O)=O |  | -4.304
56 | Nc1nc2c(s1)Cc1ccccc1-2 | -5.547 | 
57 | CCC(C)N(CC(=O)OC)Cc1nccn1C (stereo not drawn) | 1.211 | 
58 | OC(CNC1CCOCC1)c1cccc(OCc2ccccc2)c1 (stereo not drawn) |  | 6.488
59 | O=C(c1ccc2c(c1)OCCCO2)N1CCCC(n2cccn2)C1 (stereo not drawn) |  | 55.61
60 | Cc1nn(-c2ccc(F)cc2)cc1CN | -3.262 | 
61 | CCn1nc(C)c(NC(=O)c2cc(NC(=O)C(C)C)n(C)n2)c1C |  | 1.116
62 | Cc1ccc(F)cc1S(=O)(=O)N1CCN[C@H](C)C1 | -0.3006 | 
63 | N#Cc1cccc(NC(=O)NC2CCS(=O)(=O)C2)c1 (stereo not drawn) | 1.062 | 
64 | Cc1ccc(NC(=O)CCCNC(=O)C2CC2)cc1 | 98.6 | 
65 | CC(C)CCN1CCN(C(=O)c2nccnc2N)CC1 | 0.2706 | 
66 | COCCNc1nc(-c2ccc(S(N)(=O)=O)cc2)cs1 | 33.23 | 
67 | Cn1cccc1C(=O)N1C[C@@H](OCc2cccnc2)[C@H]2OCCC[C@H]21 |  | 1.724
68 | Cc1cc(NCCO)nc(N2CCCC2)c1C#N |  | 1.046
69 | O[C@@H]1CN(c2nc3ccccc3s2)CC[C@H]1c1ccc2c(c1)OCO2 |  | 53.23
70 | COc1c(C(=O)NCc2cccnc2)nnn1Cc1ccccc1 |  | 61.62
71 | COCCN(CCC#N)S(=O)(=O)c1ncn(C)c1Cl | 2.241 | 
72 | CC(C)c1cc(NC(=O)c2ccc(C(=O)NC(C)(C)C)cc2)[nH]n1 |  | 9.105
73 | Cc1cc(CNc2ncnc3c2cnn3C)on1 | -29.33 | 
74 | CC(C)CC1NCCCNC1=O (stereo not drawn) | 0.1576 | 
75 | Cc1ccc(CN(CCCn2ccnc2)Cc2ccccc2O)s1.O=C(O)CC(O)(CC(=O)O)C(=O)O |  | -8.716
76 | CC1c2ccsc2CCN1CCC(=O)NC(N)=O (stereo not drawn) | -3.706 | 
77 | O=C(NCc1ccc2c(c1)OCO2)N1CCCCC1 | -4.35 | 
78 | CS(=O)(=O)CCN1CCC(C(N)=O)CC1 | 50.58 | 
